Bioassay records (PubChem)
In the library only some 2.7% were active in any assay of this set; here they are far more common.
MPTP block: inhibitors of mitochondrial permeability transition pore; isolated mouse mitochondria, Ca2+ swelling absorbance, 30 min; inhibition, % at 10 µM; 1.4% of 360,000 active;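 active = inhibition of 50% or more, scaled per plate between neutral and stimulator controls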
SKN-1 inh: C. elegans SKN-1 inhibition. C. elegans VP596 Pgst-4::GFP/RFP ratio, acrylamide-induced, 24 h. inhibition, % at 21.8 µM. 0.49% of 360,000 active;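 active = interference check ratio from 0.5 to 1.5 plus GFP to RFP signal ratio inhibition reaching or exceeding a fixed threshold, cut at about 30% in these data, passing the limit was not always enough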
CendR NRP1 mod: NRP-1/CendR interaction modulation | O14786 | FAM-RPARPAR peptide binding to NRP-1, fluorescence polarization | inhibition, % at 25 µM | 0.85% of 360,000 active;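 active = inhibition or corrected inhibition above about 18%, plus a signal ratio from 0.5 to 1.5, limit read from the data, passing the limit was not always enough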
ATG4B inhibitor: ATG4B (human) cysteine protease inhibition. ATG4B cleavage of LC3-PLA2, NBD-HPC fluorescence, 1 h. Q9Y4P1. 0.51% of 340,000 active. inhibition, % at 8.33 µM. AID 504462; in the data active = inhibition above about 40%
Target sequence (Q9Y4P1 whole entry, looked up): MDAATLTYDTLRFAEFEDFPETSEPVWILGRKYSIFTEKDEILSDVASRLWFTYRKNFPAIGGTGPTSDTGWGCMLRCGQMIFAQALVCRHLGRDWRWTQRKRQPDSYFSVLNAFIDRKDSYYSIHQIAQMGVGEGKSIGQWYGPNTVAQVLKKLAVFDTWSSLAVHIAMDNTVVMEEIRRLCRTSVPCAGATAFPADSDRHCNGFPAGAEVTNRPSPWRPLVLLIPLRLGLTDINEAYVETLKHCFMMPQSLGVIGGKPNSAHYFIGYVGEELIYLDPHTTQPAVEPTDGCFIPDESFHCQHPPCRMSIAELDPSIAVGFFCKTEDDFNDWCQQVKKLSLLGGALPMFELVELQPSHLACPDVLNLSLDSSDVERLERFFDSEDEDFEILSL
F508del corr: correctors of CFTR F508del function in bronchial epithelial cells; CFBE cells, YFP halide quenching; stimulated with forskolin plus potentiator P3; % fluorescence drop versus neutral controls; 0.36% of 350,000 active; activity (quench increase), % at 7.58 µM;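 active = mean added fluorescence quench of at least 8% versus neutral control, with both replicates also reaching 8%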;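 note: cells transiently co-express mutant CFTR-F508del with the halide-sensitive YFP; corrector assay measuring rescue of mutant channel to the surface after 24 h compound exposure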
Rh123 counter: Rhodamine 123 counter-screen of mitochondrial pore hits; shares compounds with MPTP block; isolated mitochondria, membrane potential, Rhodamine 123 fluorescence; inhibition, % at 10 µM; 78% of 5,000 active; AID 624504; in the data active = inhibition above about 22%
MPTP swell DR: MPTP inhibition, dose response swelling confirmation | 58% of 780 active | IC50, µM | shares compounds with MPTP block | isolated mitochondria swelling, absorbance | AID 651561; in the data active = IC50 below about 20 µM
MPTP cs DR: counter-screen for mitochondrial permeability transition pore inhibitors, dose response. shares compounds with MPTP block. IC50, µM. 49% of 780 active. isolated mitochondria counterscreen, fluorescence read-out; in the data active = IC50 below about 80 µM
Of the large screens only hits and unclear results are named; the others gave an inactive call (follow-up assays come after a bar, where shown).

O=C(CNC(=O)c1ccccc1)NCC(=O)OCC(=O)c1ccc(F)cc1	none
Cc1ccc(S(=O)(=O)N(C)CC(=O)Nc2nc3ccccc3s2)cc1	none (no result: F508del corr)
O=C(Nc1ccccc1)N[C@H]1CC[C@H](CCn2cc(-c3ccccc3F)nn2)O[C@H]1CO	none (no result: MPTP block, SKN-1 inh, CendR NRP1 mod, ATG4B inhibitor)
O=S(=O)(c1ccc(F)cc1)N1CCCCN2[C@@H](CO)[C@H](c3ccc(C#CC4CC4)cc3)[C@@H]2C1	none (no result: MPTP block, SKN-1 inh, CendR NRP1 mod, ATG4B inhibitor)
CCCN1[C@@H]2Cn3c(cccc3=O)[C@H]1[C@@H](C(=O)N[C@H](C)c1ccccc1)[C@@H]2CO	none (no result: MPTP block, SKN-1 inh, CendR NRP1 mod, ATG4B inhibitor)
COc1ccc(C(=O)CSc2nnc(Cn3cnc4ccccc43)o2)cc1	MPTP block 84 (no result: F508del corr) | Rh123 counter 66
Cc1cccc(-c2nsc(SCC(=O)Nc3ccc4c(c3)OCO4)n2)c1	MPTP block 54.1 (no result: F508del corr) | Rh123 counter 65.0
C/C=C/c1ccc2c(c1)O[C@@H](CN(C)C)[C@@H](C)CN([C@@H](C)CO)S2(=O)=O	none (no result: MPTP block, SKN-1 inh, CendR NRP1 mod, ATG4B inhibitor)
CO[C@H]1CN(C)C(=O)c2ccc(NS(=O)(=O)c3cn(C)cn3)cc2OC[C@@H](C)NC[C@H]1C	none (no result: MPTP block, SKN-1 inh, CendR NRP1 mod, ATG4B inhibitor)
COc1ccc2cc(/C=C3\SC(=S)NC3=O)c(N3CCOCC3)nc2c1	MPTP block 80 (no result: F508del corr) | Rh123 counter 72
O=S(=O)(Nc1ccc(O)c(Sc2nc3ccccc3s2)c1)c1ccc(F)cc1	MPTP block 77.8 (no result: F508del corr) | Rh123 counter 54.6
O=S(=O)(c1cccc(NC(=S)N2CCN(c3ccc(F)cc3)CC2)c1)C(F)F	MPTP block 67 | Rh123 counter 61
COc1ccc(C(=O)C2CCCN(Cc3cccn3-c3ccc(Cl)cn3)C2)c(OC)c1 (stereo not given)	MPTP block 76 | Rh123 counter 99
Fc1ccc(NC(=S)Nc2cccnc2)cc1	none
CC(C)c1ccc(NC(=S)Nc2ccc(OC(F)(F)F)cc2)cc1	MPTP block 89.7 | Rh123 counter 89.8
O=c1oc2cc(Oc3c([N+](=O)[O-])cc(C(F)(F)F)cc3[N+](=O)[O-])ccc2c2c1CCCC2	MPTP block 86 (no result: F508del corr) | Rh123 counter 89
Cc1cccc(NC(=O)CSc2nnc(-c3ccc(S(=O)(=O)N4CCCC4)cc3)o2)c1	none
Cc1ccc(S(=O)(=O)N[C@@H]2CC[C@@H](CCNC(=O)C3CCC3)O[C@H]2CO)cc1	none (no result: MPTP block, SKN-1 inh, CendR NRP1 mod, ATG4B inhibitor)
Cc1ccc2cc(CN(CCN(C)C)C(=O)Nc3ccc(Cl)cc3)c(=O)[nH]c2c1	MPTP block 92.2 | Rh123 counter 100.3
O=C(NNc1nc2ccccc2s1)Nc1ccc(Cl)c(Cl)c1	MPTP block 73.5 | Rh123 counter 75.2
Cc1ccc(S(=O)(=O)Nc2nc3ccccc3nc2N2CCOCC2)cc1	none
FC(F)Oc1ccccc1NC(=S)Nc1cccnc1	none
CCNc1nc(N)nc(-c2cc(Cl)ccc2O)n1	none (no result: F508del corr)
CC(=O)c1ccc(NC(=O)Cc2ccsc2)cc1	none
CC(=O)c1c(C)[nH]c(C(=O)Nc2ccc(C)c(S(=O)(=O)Nc3ccc(C)cc3C)c2)c1C	MPTP block 92 | Rh123 counter 72
O=[N+]([O-])c1ccc(-c2c(O)c3ccccc3c3nc4ccccc4nc23)cc1	MPTP block 74.5 (no result: F508del corr) | Rh123 counter 37.3
CCC[C@H](CN[C@@H](CNC)[C@H](C)O)NCCc1ccc(OC)cc1	none
O=C(Nc1cccc(Cl)c1)ON=C1c2ccccc2-c2ccccc21	MPTP block 86 | Rh123 counter 87
CC1CCC(=C(C#N)C(=O)Nc2cccc(Cl)c2)CC1 (stereo not given)	MPTP block 86 (no result: F508del corr) | Rh123 counter 84
COc1ccccc1NC(=O)N1CC[C@H]2[C@@H]1c1cc(-c3ccccc3)ccc1N(C)[C@H]2CO	none (no result: MPTP block, SKN-1 inh, CendR NRP1 mod, ATG4B inhibitor)
CCOc1ccc(S(=O)(=O)N(C)c2ccc(OCC(=O)Nc3nc4ccccc4s3)cc2)cc1	MPTP block 95.7 (no result: F508del corr) | Rh123 counter 79.9
OCc1ccccc1CNCc1ccccc1	none
O=[N+]([O-])c1ccc(O)c(N=Cc2sc3ccccc3c2O)c1	MPTP block 60 (no result: F508del corr) | Rh123 counter 67
CN(C)Cc1cn(CC[C@@H]2CC[C@H](NC(=O)Nc3ccc4c(c3)OCO4)[C@@H](CO)O2)nn1	none (no result: MPTP block, SKN-1 inh, CendR NRP1 mod, ATG4B inhibitor)
Cc1cc(Cl)ccc1NC(=S)NCc1ccc(S(N)(=O)=O)cc1	none
COCCNC(=O)C[C@@H]1C[C@@H]2c3cc(NC(=O)COC)ccc3O[C@@H]2[C@H](CO)O1	none (no result: MPTP block, SKN-1 inh, CendR NRP1 mod, ATG4B inhibitor)
COc1cc(/C=N/Nc2nc3ccccc3s2)cc([N+](=O)[O-])c1O	none
COc1ccc(NC(=O)Cc2cccc(F)c2)cc1S(=O)(=O)Nc1ccccc1Cl	MPTP block 52 | Rh123 counter 70
CCCN(CCC)S(=O)(=O)c1ccc(C(=O)Nc2nc(-c3ccccc3)c(C(=O)OCC)s2)cc1	MPTP block 80 (no result: F508del corr) | Rh123 counter inactive | MPTP swell DR 14 | MPTP cs DR 12
CCN(CC)C(=O)c1ccc(S(=O)(=O)N2CCC(c3nc4ccccc4s3)CC2)cc1	MPTP block 89 (no result: F508del corr) | Rh123 counter 94
CC(C)Cn1c(CN2C(=O)c3ccccc3C2=O)nc2ccccc2c1=O	none (no result: F508del corr)
CC1CC1C(=O)N1CCN(S(=O)(=O)c2cc(C(F)(F)F)cc(C(F)(F)F)c2)CC1 (stereo not given)	MPTP block 101 | Rh123 counter 102
CC1=C(C(=O)N(C(C)C)C(C)C)CC(CC(=O)NCc2cccc3ccccc23)C(=O)N1CCCN1CCCC1=O (stereo not given)	none (no result: ATG4B inhibitor)
O=S(=O)(c1ccc(Br)s1)N1CCN(c2ccnc3cc(Cl)ccc23)CC1	MPTP block 65 | Rh123 counter 36
COc1ccc(C(=O)Nc2ccc(Cl)c(S(=O)(=O)Nc3ccccc3OC)c2)cc1	MPTP block 55 (no result: F508del corr) | Rh123 counter 70
CCCCCCc1cc2cc(C(=O)Nc3ccccc3)c(=O)oc2cc1O	MPTP block 72.6 (no result: F508del corr) | Rh123 counter inactive
COc1ccc2nc(C)cc(SCC(=O)N/N=C/c3cccc4ccccc34)c2c1	MPTP block 128 (no result: F508del corr) | Rh123 counter inactive | MPTP swell DR inactive | MPTP cs DR inactive
O=C(NCCS(=O)(=O)N1CCN(c2ccccc2)CC1)c1ccccc1F	none
O=S(=O)(N/N=C1/CCCc2ccccc21)c1ccc(Br)cc1	none (no result: F508del corr)
Cc1cc(Cl)ccc1NC(=S)NCc1ccc(Cl)cc1	MPTP block 84 (no result: F508del corr) | Rh123 counter 99
